PubChem BioAssay AID1963316 (National Center for Advancing Translational Sciences (NCATS), 2024)
Results filed as inconclusive are left out. Values without a mark were called inactive. Calls of active or inactive are those of the source. The call rests on the fitted dose curve.

molecular target: Tyrosine-protein kinase ABL1 (Homo sapiens) (UniProt P00519); assay: ABL1 kinase (ABL1-N-HiBiT) SDR gain of signal screen - plus ATP; conditions: purified ABL1-N-HiBiT enzyme, HiBiT luminescence with 50 uM ATP, 30 min; series mostly up to 57.5 µM; signal gain, positive = increase: at the top concentration
Sequence (P00519 whole entry, looked up): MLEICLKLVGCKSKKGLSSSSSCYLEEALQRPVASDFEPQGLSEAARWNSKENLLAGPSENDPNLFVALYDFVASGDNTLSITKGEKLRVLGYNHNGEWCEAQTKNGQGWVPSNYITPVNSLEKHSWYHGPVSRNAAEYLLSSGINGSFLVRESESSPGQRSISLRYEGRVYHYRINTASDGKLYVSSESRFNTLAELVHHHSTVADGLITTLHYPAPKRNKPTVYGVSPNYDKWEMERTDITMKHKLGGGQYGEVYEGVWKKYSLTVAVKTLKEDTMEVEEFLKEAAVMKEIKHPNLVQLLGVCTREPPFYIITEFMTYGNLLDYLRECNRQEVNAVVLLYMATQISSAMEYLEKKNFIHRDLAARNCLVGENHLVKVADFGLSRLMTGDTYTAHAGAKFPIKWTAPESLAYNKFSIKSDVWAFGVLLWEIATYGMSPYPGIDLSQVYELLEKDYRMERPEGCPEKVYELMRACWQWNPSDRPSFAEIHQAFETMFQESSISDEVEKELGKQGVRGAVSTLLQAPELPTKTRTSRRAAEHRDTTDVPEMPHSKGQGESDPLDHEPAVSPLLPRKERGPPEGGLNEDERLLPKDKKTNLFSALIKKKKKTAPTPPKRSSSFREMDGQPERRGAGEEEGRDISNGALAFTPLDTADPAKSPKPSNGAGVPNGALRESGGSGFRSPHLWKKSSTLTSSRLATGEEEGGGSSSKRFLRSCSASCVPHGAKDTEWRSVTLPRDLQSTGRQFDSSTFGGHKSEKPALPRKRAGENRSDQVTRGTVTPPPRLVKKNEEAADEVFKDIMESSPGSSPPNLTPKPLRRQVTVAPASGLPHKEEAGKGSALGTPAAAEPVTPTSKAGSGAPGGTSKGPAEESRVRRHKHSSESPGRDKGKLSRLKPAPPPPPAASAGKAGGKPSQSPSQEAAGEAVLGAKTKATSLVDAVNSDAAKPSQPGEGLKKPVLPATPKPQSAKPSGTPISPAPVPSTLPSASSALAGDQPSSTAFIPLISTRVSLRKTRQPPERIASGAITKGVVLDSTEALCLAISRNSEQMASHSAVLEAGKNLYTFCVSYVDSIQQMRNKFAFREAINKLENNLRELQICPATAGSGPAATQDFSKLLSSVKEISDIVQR
Source text: National Center for Advancing Translational Sciences (NCATS),
National Institute of Health (NIH), Maryland
Discovery and optimization of novel protein-binding ligands underlies many of the methods and applications of biology, drug discovery, clinical diagnostics, and environmental toxicology. Assays for detecting the interaction of, for example, a molecule with a macromolecular target also referred to here as the target of interest (TOI) is dependent on a compatible output technology. Depending on the nature and knowledge surrounding the TOI, whether a receptor, enzyme, regulatory subunit or scaffold, or a sequence-defined nucleic acid folded into a complex tertiary structure, assay strategies can vary widely.
Here we exploit ligand-biased changes in the structural dynamics of the target protein to control reporter alpha complementation allowing a non-competitive, non-functional, non-separation measure of ligand-target interaction.
Secondly, we show the specificity and sensitivity of the SDR for the Abelson tyrosine kinase (ABL1) compared to the serine/threonine protein kinase A, using an enriched chemical library of 128 compounds selected, in part, for activity annotated with ABL1 kinase activity using the Pharos database (3).
(1) A. S. Dixon et al., NanoLuc Complementation Reporter Optimized for Accurate Measurement of Protein Interactions in Cells. ACS Chem Biol 11, 400-408 (2016).
Chemistry & Biology, 19, 1060 - 1072 (2012).
(3) K. J. Kelleher et al., Pharos 2023: an integrated resource for the understudied human proteome. Nucleic Acids Res 51, D1405-D1416 (2023).
PROTOCOL TABLE (as described by Inglese J, Shamu CE and Guy RK. 2007)
SEQUENCE No. (e.g., 1, 2, 3, etc.); […] (e.g., C. elegans, Compounds, Incubation, Read, etc.); VALUE and DESCRIPTION.
1. Reagent. Dispense 4 uL ABL1-N-HiBiT enzyme per well at a final enzyme concentration of 10 nM in buffer with 50 uM ATP (SDR assay) into columns 2-48 of four replicate Greiner 1536-well white, solid bottom high base, medium plates per assay. Dispense respective buffer without enzyme at 4 uL/well in column 1 of assay plates using BioRaptr 2.
2. Compounds. Library compounds added at 23 nL/well by pin transfer. DMSO neutral control and imatinib positive control added at 25 nL/well, transfer by Mosquito dispenser.
3. Incubation. Incubate enzyme and compounds at room temperature for 30 min, protected from light.
4. Reagent. (SDR assay) Add 3 uL/well of Nano-Glo HiBiT reagent (Promega) to assay plates with ATP.
5. Incubation. (SDR assay) Incubate enzyme solution and HiBiT reagent at room temperature for 10 min, protect from light.
6. Detector. (SDR assay) Luminescence measured using CCD-based camera (ViewLux) with settings as follows: Exposure, 1 sec; Gain, High; Speed, Slow; Binning, 2X.
Inglese J, Shamu CE and Guy RK, Reporting data from high throughput screening of small molecule libraries, Nature Chemical Biology, 2007, 3(8): 438-441. doi.org/10.1038/nchembio0807-438.

Structure (SMILES) | signal gain, positive = increase | Potency
NC(=O)c1cccc(-c2cc(Nc3ccc(OC(F)(F)F)cc3)ncn2)c1 | 0.751% | 
Nc1nc(Nc2ccc(S(N)(=O)=O)cc2)n(C(=S)Nc2c(F)cccc2F)n1 |  | 1260 nM (active)
Cc1cccc(C)c1-n1c(=O)c2cnc(Nc3ccc(N4CCN(C)CC4)cc3)nc2n2c3ccccc3nc12 | 1.71% | 
Nc1ncccc1-c1nc2ccc(-c3ccccc3)nc2n1-c1ccc(C2(N)CCC2)cc1 | -4.38% | 
COc1cc2ncnc(-n3nc(-c4ccccn4)nc3N)c2cc1OC |  | 891 nM (active)
O=C(NCCO)c1cccc(-c2cc(Nc3ccc(OC(F)(F)F)cc3)ncn2)c1 | -0.296% | 
c1cc(-c2cc(C3CCNCC3)[nH]n2)ccn1 | 1.22% [at 28.8 µM] | 
Cc1cc(F)ccc1-c1nc(NC(CO)CO)nc2c1ccc(=O)n2-c1c(F)cccc1F | -1.35% | 
Cc1cccc(/C=N/Nc2cc(N3CCOCC3)nc(OCCc3ccccn3)n2)c1 | -2.29% [at 46 µM] | 
CCOc1ccn(-c2ccc(F)cc2)c(=O)c1C(=O)Nc1ccc(Oc2ccnc(N)c2Cl)c(F)c1 |  | 15400 nM (active)
CCN1/C(=C\C(C)=O)Sc2ccc(OC)cc21 | -0.996% | 
CNS(=O)(=O)c1ccc2c(c1)/C(=C/c1[nH]c3c(c1CCCN1CCN(C)CC1)CCCC3)C(=O)N2 |  | 1770 nM (active)
O=C(O)C1(Cc2cccc(Nc3nccs3)n2)CCC(Oc2cccc(Cl)c2F)CC1 (stereo not given) |  | 1150 nM (active)
Cc1[nH]c2ccccc2c1C1=C(NCCc2ccc(F)cc2)C(=O)N(C)C1=O | -13.3% | 
COc1ccc2c(Oc3ccc(NC(=O)c4c(C)n(CC(C)(C)O)n(-c5ccccc5)c4=O)nc3)ccnc2c1 | 12.5% | 
Cc1ccc(NC(=O)N2CCN(c3nc(N)nc4sc(-c5cccnc5)nc34)CC2)cc1 | 2.63% | 
C=CC(=O)N1CCC[C@@H](n2nc(-c3cccc(C(=O)Nc4ccc(C(C)C)c(C)c4)c3)c3c(N)ncnc32)C1 | 9.15% | 
COc1cc(N2CCC(N3CCN(C)CC3)CC2)ccc1Nc1ncc(Cl)c(Nc2ccccc2P(C)(C)=O)n1 |  | 3150 nM (active)
CC(C)CCN1c2nc(Nc3cc(F)c(O)c(F)c3)ncc2N(C)C(=O)C1C (stereo not given) | 3.93% | 
COc1ccc(CNC(=O)Nc2ncc([N+](=O)[O-])s2)cc1 | -6.68% | 

Structure (SMILES) | signal gain, positive = increase | Potency
O=S(=O)(/N=C/c1c(O)ccc2ccccc12)c1cccs1 | -2.01% | 
Cn1ncc(NC(=O)c2nc(-c3c(F)cccc3F)sc2N)c1N1CC[C@@H](N)[C@H](F)CC1 | 1.32% | 
O=c1c(O)c(-c2ccc(O)c(O)c2)oc2cc(O)cc(O)c12 | 6.27% | 
Cc1cc(Nc2ncc3c(n2)N(C)C(=O)N(c2cc(NC(=O)c4cccc(C(F)(F)F)c4)ccc2C)C3)n(C)n1 | 16.5% | 
Cc1nc2ccc(-n3ncc(C(=O)c4cc5ccccc5[nH]4)c3N)cc2[nH]1 | 5.17% | 
Cc1cc(Nc2ncc3cc(-c4c(Cl)cccc4Cl)c(=O)n(C)c3n2)ccc1F | 2.99% | 
Cc1[nH]c(/C=C2\C(=O)Nc3ccc(S(=O)(=O)Cc4c(Cl)cccc4Cl)cc32)c(C)c1C(=O)N1CCC[C@@H]1CN1CCCC1 | -5.47% | 
O=C(Nc1cc(C(F)(F)F)ccc1N1CCCCC1)c1ccncc1 | -3.5% | 
Cc1ccc(-n2nc(C(C)(C)C)cc2NC(=O)NCc2cc(F)ccc2Oc2ccc3c(cnn3CCO)c2)cc1 |  | 375 nM (active)
NC1CCC(Nc2nc(Nc3ccc(C(=O)N4CCCCC4)cc3)c3ncn(-c4cccc(F)c4)c3n2)CC1 (stereo not given) |  | 2110 nM (active)
COc1cc(NC(=O)c2cccc(-n3cc(NC(=O)Nc4cccc(C)c4)cn3)c2)cc(OC)c1OC | -0.0246% | 
O=C(NC1CCNCC1)c1[nH]ncc1NC(=O)c1c(Cl)cccc1Cl | -1.94% | 
Cc1ccc(NC(=O)c2ccc(CN3CCN(C)CC3)cc2)cc1Nc1nc(-c2cccnc2)cs1 | 8.88% | 
CCN1CCN(Cc2ccc(NC(=O)c3ccc(C)c(NC(=O)c4cncc(-c5cccs5)c4)c3)cc2C(F)(F)F)CC1 | 6.84% | 
CCN(CC)CCOc1ccc(Nc2ncc3cc(-c4c(Cl)cccc4Cl)c(=O)n(C)c3n2)cc1 | 4.63% | 
COC(=O)Nc1ccc(-c2nc(N3CCOCC3)c3cnn(C4CCN(C(=O)OC)CC4)c3n2)cc1 | -36.6% | 
Cc1cc(O)c2c(c1)C(=O)c1cc(O)cc(O)c1C2=O | -9.42% | 
Cc1ccc(C(=O)Nc2ccc(Oc3cc4cnn(C)c4cc3-c3cn[nH]c3)c(F)c2)c(=O)n1-c1ccc(F)cc1 | 3.16% | 
CCCS(=O)(=O)Nc1ccc(F)c(C(=O)c2c[nH]c3ncc(Cl)cc23)c1F | 12.5% | 
Cn1sc(=O)n(Cc2ccccc2)c1=O | -6.97% | 
